SMILES strings stand for the structures. Several values for one entry are separate records, joined by “and”; a condition that tells them apart may be missing. Equal entries are not always repeated. The whole screen tested about 290,000 compounds, of which about 260 (0.09%) were called active. Cut-off read from the data, not from the text of the source: active = inhibition above about 50%; inactive = the rest. For the sample, actives were picked, then their nearest neighbours and some compounds at random. Entries with a potency or affinity are not part of this list.

For 75 compounds, inhibition results are on record in PubChem BioAssay AID1778 (Sanford-Burnham Center for Chemical Genomics, 2009).

The target in the test is Kappa-type opioid receptor (Homo sapiens) (UniProt P41145). The test is described as follows: KOR antagonists, beta-arrestin recruitment, cell-based, luminescence, uHTS (AID 1778). Conditions: antagonist mode, stronger effect = higher value; at 10 µM unless noted. For orientation: Recruitment of arrestin is a read-out of receptor activation apart from second messengers.
Sequence of Kappa-type opioid receptor (Homo sapiens) (P41145 whole entry, looked up): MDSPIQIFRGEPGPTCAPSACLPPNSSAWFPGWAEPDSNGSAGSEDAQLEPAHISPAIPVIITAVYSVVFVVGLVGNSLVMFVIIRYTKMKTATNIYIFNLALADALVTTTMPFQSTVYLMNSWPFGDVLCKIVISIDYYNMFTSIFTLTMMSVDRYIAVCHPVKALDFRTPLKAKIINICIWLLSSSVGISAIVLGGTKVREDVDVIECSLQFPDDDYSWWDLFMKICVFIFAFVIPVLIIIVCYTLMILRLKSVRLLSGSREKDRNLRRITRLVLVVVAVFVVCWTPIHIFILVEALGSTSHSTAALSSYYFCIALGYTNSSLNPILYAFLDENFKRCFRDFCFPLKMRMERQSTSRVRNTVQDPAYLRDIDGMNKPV
Usually inhibition stands for the change of the read-out against control, counted positive when it falls. For the compound `CCCCN(Cc1cc2cc(OC)ccc2[nH]c1=O)S(=O)(=O)c1ccc(C)cc1`, the inhibition is -44.3% [at 20 µM] (inactive).

`CC(C)CNS(=O)(=O)c1ccc(CCC(=O)N2CCC(C(N)=O)CC2)cc1`: the inhibition was -7.7% (inactive).

Take `Cc1c(C(=O)O)[nH]c2c1C(=O)CC(c1ccccc1)C2` (stereo not given): the inhibition is -26.9% (inactive).

As to `Cc1cnc(C)c(N2CCN(Cc3nc(-c4ccccc4)no3)CC2)n1`, the inhibition is -15.2% (inactive).

Regarding `COC(=O)C1=CN(C2CC2)C=C(C(=O)OC)C1c1ccc(C(F)(F)F)cc1`, the inhibition is -9.8% [at 20 µM] (inactive).

Take `O=S(=O)(Nc1cccc2ccccc12)c1ccccc1`: the inhibition was -10.6% (inactive).

Consider `C#CCOCCOCCOCCNc1nc(N2CCN(C(=O)[C@H](C)n3cc(CCCN=C(N)N)nn3)CC2)nc(N2CCN(C(=O)[C@H](CCCCN)n3cc(CCCC)nn3)CC2)n1`, for which the inhibition is -17.1% (inactive).

With `O=[N+]([O-])c1cc(Cl)c2cccnc2c1O`, the inhibition is 1.5% [at 20 µM] (inactive).

For the compound `O=C(NCc1ccccc1)c1c(Cl)nc(Cl)c(Cl)c1Cl`, the inhibition is 58.5% (active).

With `CCN(c1ccccc1)S(=O)(=O)c1ccc(NC(=O)c2nc(S(C)(=O)=O)ncc2Cl)cc1`, the inhibition was 38.4% (inactive).

As to `CCOc1ccccc1N(C(=O)c1snc(C(N)=O)c1N)C(C(=O)NC1CCCC1)c1cccs1` (stereo not given), the inhibition is -14.9% (inactive).

Regarding `Cc1ccc(S(=O)(=O)N(Cc2cc3ccc(C)cc3[nH]c2=O)c2ccccc2)cc1`, the inhibition was 17.5% (inactive).

Turning to `CC(=O)OC[C@H]1O[C@@H](O/N=C/[C@@H](C)[C@H](OCc2ccccc2)C(C)C)[C@H](OC(C)=O)[C@@H](OC(C)=O)[C@@H]1OC(C)=O`, the inhibition is -20.6% (inactive).

As to `Cc1ccc(NC(=O)c2cc(N3C(=O)CCC3=O)ccc2N2CCOCC2)cc1`, the inhibition was -2.1% [at 20 µM] (inactive).

`Cc1ccc(S(=O)(=O)Nc2ccnc3ccccc23)cc1`: the inhibition is 6.9% (inactive).

As for `O=C(Nc1nnc(-c2cccs2)o1)c1cccc(C(F)(F)F)c1`, the inhibition is 100% (active).

As for `O=[N+]([O-])c1ccccc1OC/C(=N\O)c1ccccc1`, the inhibition was 13.6% (inactive).

Take `Cc1ccccc1NC(=O)COC(=O)c1ccc(S(C)(=O)=O)c([N+](=O)[O-])c1`: the inhibition is 53.9% [at 20 µM] (active).

`Cc1cccc(Cc2cnc(NC(=O)c3ccc(C)o3)s2)c1`: the inhibition was -9.9% (inactive).

`Cc1cccc(CN2CCN(C(=S)Nc3ccccc3)CC2)c1`: the inhibition is -33.1% [at 20 µM] (inactive).

Take `Cc1ccc(C(=O)O)cc1-n1c(=O)n(Cc2ccccc2)c(=O)c2[nH]cnc21`: the inhibition was -9.2% (inactive).

Consider `Cc1cc(NC(=O)c2cc(C3CC3)on2)n(-c2ccccc2)n1`, for which the inhibition was -9.5% (inactive).

`CCc1ccc(-n2c(=O)c3c(C)c(C(=O)N(C)C)sc3n(CC(=O)NCc3ccco3)c2=O)cc1`: the inhibition was -11.4% (inactive).

Consider `CC(=O)/C(=N\Nc1ccccc1Cl)Sc1cccc2cccnc12`, for which the inhibition is -17.2% (inactive).

As for `CC(=O)Nc1ccc(S(=O)(=O)Nc2cccc3cccnc23)cc1`, the inhibition is -32.6% (inactive).

On to `O=[N+]([O-])c1c(NCCCO)cc(Sc2nc3ccccc3s2)c2nonc12`, for which the inhibition was 42.1% (inactive).

Regarding `COc1ccc(OCC(=O)Nc2cc(NC(=O)c3ccco3)ccc2OC)cc1`, the inhibition was 4.9% (inactive).

In the case of `Cc1ccccc1N(C(=O)Cn1nnc(-c2cccs2)n1)C(C(=O)NCCC(C)C)c1ccco1` (stereo not given), the inhibition was 23.7% (inactive).

In the case of `COC(=O)c1cccc(-n2c(=O)n(Cc3ccccc3)c(=O)c3[nH]cnc32)c1C`, the inhibition is 23.8% (inactive).

Take `CN(C(=O)c1ccc(S(=O)(=O)c2cccc(Cl)c2)c([N+](=O)[O-])c1)C1CCCCC1`: the inhibition was -8.7% (inactive).

Turning to `O=C(NNC(=O)C12CC3CC(CC(C3)C1)C2)c1cnccn1`, the inhibition was 27.4% (inactive).

In the case of `COc1cccc(C(=O)Nc2nnc(-c3cccs3)o2)c1`, the inhibition was -17.8% (inactive).

`CCCNC(=O)COc1cccc(C(=O)NCc2ccccc2)c1`: the inhibition was 16.7% (inactive).

Consider `Oc1ccccc1N=Nc1nc(-c2ccccc2)c(-c2ccccc2)[nH]1`, for which the inhibition was 33.6% (inactive).

Consider `Cc1ccc(C(=O)Nc2nnc(-c3ccco3)o2)cc1C`, for which the inhibition is 40.8% (inactive).

In the case of `Cc1nc2c(-c3ccc(Cl)cc3)c(C)[nH]n2c(=O)c1Cc1ccccc1`, the inhibition is 51% (active).

Consider `Nc1c2c(nc3sc4c(c13)CCCCC4)CCCCC2`, for which the inhibition is -28.2% (inactive).

Consider `CNc1ccc(OC(F)F)cc1C(=O)c1ccccc1`, for which the inhibition was 17.2% (inactive).

Regarding `CCN(CC(=O)Nc1ccccc1C(F)(F)F)C(=O)CCc1nc2ccccc2c(=O)[nH]1`, the inhibition was -11.6% (inactive).

Regarding `Fc1ccccc1COc1ccc(/C=N/NC(=S)NCc2ccccc2)cc1`, the inhibition was -4.9% (inactive).

Consider `CCc1nn(CC(=O)NCCCN(C)Cc2ccccc2)c(=O)c2cc3sc(C)cc3n12`, for which the inhibition was 1.9% (inactive).

Regarding `CCN(CC)S(=O)(=O)c1ccc(C(=O)NCC(=O)N/N=C/c2ccccc2OC)cc1`, the inhibition is -11.7% (inactive).

As for `CCCOCn1cc(F)c(=O)[nH]c1=O`, the inhibition is 20.7% (inactive).

For the compound `Cc1cccc(N=Nc2ccc(O)c3ncccc23)c1`, the inhibition is 45.9% (inactive).

For `C#CCOCCOCCOCCNc1nc(N2CCN(C(=O)[C@H](Cc3ccc(O)cc3)n3cc([C@@H](N)CC(C)C)nn3)CC2)nc(N2CCN(C(=O)[C@H](Cc3cc4ccccc4[nH]3)n3cc([C@@H](N)CC(C)C)nn3)CC2)n1`, the inhibition is 10.8% (inactive).

For `Cc1nc2c(-c3ccccc3)c(C)[nH]n2c(=O)c1Cc1ccccc1`, the inhibition is -10.5% [at 20 µM] (inactive).

For `Cc1ccccc1Cn1cc(NC(=O)CCCn2nc([N+](=O)[O-])cc2C)cn1`, the inhibition is 16.3% (inactive).

In the case of `O=C(Nc1nnc(SCc2ccc(F)cc2)s1)c1cnccn1`, the inhibition was -29.3% [at 20 µM] (inactive).

Turning to `CC(/C=C\c1cccnc1)=C/C(=O)O`, the inhibition is -0.4% (inactive) and 17.9% (inactive).

In the case of `Cc1cc(C)cc(NC(=O)CSc2nnc(-c3cc(C)[nH]n3)n2N)c1`, the inhibition is -17.6% (inactive).

As for `COc1cc(/C=C/c2ccc3c(Br)cc(Br)c(O)c3n2)ccc1O`, the inhibition is 57.8% (active).

For the compound `N#CC(=C1N=c2ccccc2=N1)c1c(O)[nH]c2ccccc12`, the inhibition was -33.6% (inactive).

`CC(C)(C)C1CCc2c(sc(NC(=O)c3cccs3)c2C(N)=O)C1` (stereo not given): the inhibition is -55.5% (inactive).

As to `N#Cc1ccc(C(=O)Nc2nnc(-c3cccs3)o2)cc1`, the inhibition was -5.8% (inactive).

Regarding `CCOC(=O)N1CCC(N2CCN(c3cc(C)ccc3C)CC2)CC1`, the inhibition was 11.6% (inactive).

Take `O=C(NCc1ccc(Cl)cc1)c1cc(=O)[nH]c2ccccc12`: the inhibition is -54.2% (inactive).

For `Cc1ccc(NC(=O)c2nc(S(=O)(=O)Cc3ccccc3)ncc2Cl)cc1`, the inhibition is 14% (inactive).

For `COCCOC(=O)c1[nH]c2c(c1C)C(=O)CC(c1ccc(OC)c(OC)c1)C2` (stereo not given), the inhibition is -5.3% (inactive).

With `CCCC1=C(C(=O)OCC)C(c2c(C)nn(-c3ccccc3)c2Cl)C(C#N)=C(N)O1` (stereo not given), the inhibition was -61.5% (inactive).

For `C/C(=N\NC(=O)c1ccccc1)c1cccc(Br)c1`, the inhibition was 21.6% (inactive).

Regarding `Cc1[nH][nH]c(=O)c1C(c1c(C)[nH][nH]c1=O)c1cn(Cc2ccc(F)cc2)c2ccccc12`, the inhibition was 53.6% (active).

As for `O=C1CN(C(=O)Cn2ncc(Cl)c(Cl)c2=O)c2ccccc2N1`, the inhibition is 53.5% (inactive).

On to `O=C(Nc1cccc2c1CCCC2)c1cc([N+](=O)[O-])cc([N+](=O)[O-])c1`, for which the inhibition was -11.2% (inactive).

With `COCc1nnc(NC(=O)CCCOc2ccccc2OC)s1`, the inhibition is -4.2% (inactive).

Regarding `COc1c(F)c(F)c(C(=O)O)c(Nc2ccccc2)c1F`, the inhibition was 4.7% (inactive).

In the case of `O=C(CC1C(=O)NCCN1Cc1cccc(Oc2ccccc2)c1)NCCCn1cccn1` (stereo not given), the inhibition was -2.5% (inactive).

For the compound `CCNC(=S)N=Nc1c(O)n(Cc2ccc(Cl)cc2)c2ccccc12`, the inhibition was -4.3% (inactive).

`O=C(Nc1nc2c(F)cc(F)cc2s1)c1ccco1`: the inhibition was -20.5% [at 20 µM] (inactive).

With `Cc1nc(Cl)c(Cl)n1CCOc1ccccc1`, the inhibition is -4.6% (inactive).

Regarding `Cc1ccc(N2CCCn3c2nc2c3c(=O)n(CCN3CCOCC3)c(=O)n2C)cc1`, the inhibition was -16.1% (inactive).

Consider `CC(=O)OCCNc1cc(SC(C)C)c2nonc2c1[N+](=O)[O-]`, for which the inhibition was -32.5% (inactive).

As for `CCOc1ccc(C(=O)/C=C/Nc2ccc(S(=O)(=O)Nc3onc(C)c3C)cc2)cc1`, the inhibition is -11% (inactive).

In the case of `CCN(CC)CCCNC(=O)c1cc(Sc2nnc(C)s2)nc2ccccc12`, the inhibition was -6.1% (inactive).

For `COc1ccc(CNC(=O)C2CCN(S(=O)(=O)c3cccc4nonc34)CC2)cc1`, the inhibition was -3.2% (inactive).

Consider `O=C(CSc1nc2ccsc2c(=O)n1CC1CCC(C(=O)O)CC1)c1ccc(F)cc1` (stereo not given), for which the inhibition was 18.5% (inactive).
